# From PubChem BioAssay (EPA / NIEHS)
# Calls of active or inactive are those of the source. The calls were made as follows: active = hit-call score of the fitted dose curve at least 0.9, where 1 is the maximum; inactive = score below 0.9.
# Target: CCAAT/enhancer-binding protein beta (Homo sapiens) (UniProt P17676)
# Experiment: ATG_C_EBP_CIS: Attagene CIS-FACTORIAL HepG2 Assay for human CCAAT/Enhancer Binding Protein (C/EBP) beta (AID 2282927)
# Conditions: HepG2 Attagene cis-factorial transcription factor reporter; actives raise or lower the signal
# Method: ATG_CIS is a cell-based, multiplexed-readout assay that uses HepG2, a human liver cell line, with measurements taken at 24 hours after chemical dosing in a 24-well plate.ATG_C_EBP_CIS is one of 52 assay component(s) measured or calculated from the ATG_CIS assay. It is designed to make measurements of mRNA induction, a form of inducible reporter, as detected with fluorescence intensity signals by Reverse transcription polymerase chain reaction (RT-PCR) and Capillary electrophoresis technology.Data from the assay component ATG_C_EBP_CIS was analyzed into 1 assay endpoint. This assay endpoint, ATG_C_EBP_CIS, was analyzed with bidirectional fitting relative to DMSO as the negative control and baseline of activity. Using a type of inducible reporter, measures of mRNA for gain or loss-of-signal activity can be used to understand the reporter gene at the transcription factor-level as they relate to the gene CEBPB. Furthermore, this assay endpoint can be referred to as a primary readout, because this assay has produced multiple assay endpoints where this one serves a reporter gene function. To generalize the intended target to other relatable targets, this assay endpoint is annotated to the dna binding intended target family, where the subfamily is basic leucine zipper.
# Human liver HepG2 cells are transiently transfected with multiple reporter transcription units (MRTUs) in 6-well plates using FuGene 6 reagent (Roche; 3 ml FuGene/1 mg DNA). The MRTU constructs are regulated by a cis-regulating element (promoter). […] A major difference between the CIS and TRANS system is that in CIS activities of endogenous TFs are measured, whereas the TRANS assay evaluates changes in activities of exogenous, chimeric NR-Gal4 proteins. […] At the end of 24 hour incubation, total RNA was isolated using TriZol reagent (Invitrogen). The isolated RNA is then reverse-transcribed using oligo(dT) primer and Mo-MLV reverse transcriptase (Invitrogen) with DNAse I (Ambion) treatment for 30 min. The one-tenth of the produced cDNA was amplified by PCR using Taq DNA polymerase (Invitrogen) and two reporter sequence-specific primers. The PCR products were fluorescently labeled by primer extension with 6-arboxyfluorescein (6-FAM) 5'-labeled reporter sequence-specific primer (2 min at 95 C, 20 s at 68 C and 10 min at 72 C) and these products were digested with 5U of HpaI (New England Biolabs) for 2h at 37 C. The fragments were purified using Qiaquick PCR columns (Qiagen), analyzed on an ABI 3130xL genetic analyzer (Applied Biosystems) with peak positions identified by using a set of X-rhodamine (ROX)-labeled MapMarker1000 molecular weight standards (BioVentures). The raw capillary electrophoresis data was processed using Attagraph software (Attagene).
# CCAAT/enhancer-binding protein beta (Homo sapiens), sequence (P17676 whole entry, looked up): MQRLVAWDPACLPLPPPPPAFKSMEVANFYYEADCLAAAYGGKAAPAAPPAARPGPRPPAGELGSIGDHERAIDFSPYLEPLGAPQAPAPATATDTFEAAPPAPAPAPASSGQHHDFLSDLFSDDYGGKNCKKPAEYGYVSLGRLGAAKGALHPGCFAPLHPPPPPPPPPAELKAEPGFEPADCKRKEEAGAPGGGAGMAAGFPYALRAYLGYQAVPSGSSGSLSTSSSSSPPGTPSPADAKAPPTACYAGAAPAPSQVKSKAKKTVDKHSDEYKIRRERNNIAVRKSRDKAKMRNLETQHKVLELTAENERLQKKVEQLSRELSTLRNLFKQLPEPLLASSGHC
SMILES,outcome,AC50
Nc1cc([N+](=O)[O-])ccc1O,inactive,–
Cc1ccccc1C=O,inactive,–
CC1CCC2CC1C2(C)C (stereo not given),inactive,–
CC(=O)c1c(C)cc(C(C)(C)C)cc1C,inactive,–
C=CC(=O)OCCn1c(=O)n(CCOC(=O)C=C)c(=O)n(CCOC(=O)C=C)c1=O,inactive,–
CCCCNC(=O)NS(=O)(=O)c1ccc(C)cc1,inactive,–
O=CCCc1ccccc1,inactive,–
CC1CCC(C(C)CS)CC1S (stereo not given),inactive,–
CC1(C)[C@@H]2CC[C@@]1(C)[C@H](O)C2,inactive,–
O=Cc1ccc(Cl)c([N+](=O)[O-])c1,inactive,–
ClCCCl,inactive,–
C=C(C)[C@@H]1CC[C@@H](C)C[C@@H]1O,inactive,–
CN(C)CCCN,inactive,–
C[C@H]1C[C@@H]2[C@H]([C@@H](O)C[C@@]3(C)[C@H]2CC[C@]3(O)C(=O)CO)[C@@]2(C)C=CC(=O)C=C12,inactive,–
CN1[C@@H]2CC(OC(=O)[C@H](CO)c3ccccc3)C[C@H]1[C@@H]1O[C@@H]12 (stereo not given in full),inactive,–
NC(=O)Nc1ccc(Cl)cc1,inactive,–
C=O,inactive,–
CCCCC[Si](OCC)(OCC)OCC,inactive,–
C=C(C)C(=O)NCCCN(C)C,inactive,–
CN(CCOc1ccc(CC2SC(=O)NC2=O)cc1)c1ccccn1 (stereo not given),inactive,–

SMILES,outcome,AC50
COC(=O)C1=C(C)NC(C)=C(C(=O)OCCN(C)Cc2ccccc2)C1c1cccc([N+](=O)[O-])c1 (stereo not given),–,15.5 µM (active)
O=S(=O)(O)c1cccc2c(S(=O)(=O)O)cccc12,inactive,–
CCCC(=O)C(C)=O,inactive,–
O=C1C(c2[nH]c3ccc(S(=O)(=O)O)cc3c2O)=Nc2ccc(S(=O)(=O)O)cc21,inactive,–
C=CC[N+](C)(C)CC=C,inactive,–
CC1(C)[C@H](C(=O)OCc2cccc(Oc3ccccc3)c2)[C@@H]1C=C(Cl)Cl,inactive,–
CC(=O)/C=C/C1=C(C)CCCC1(C)C,inactive,–
CC(=O)C=CC1=C(C)CCCC1(C)C,inactive,–
CCC/C=C/C=O,inactive,–
CCCCC/C=C/C=C/C=O,inactive,–
CC(CCO)CCc1ccccc1 (stereo not given),inactive,–
COCCOCCOCCOCCOCCO,inactive,–
CNC(=O)Oc1ccc2c(c1)[C@]1(C)CCN(C)[C@@H]1N2C,inactive,–
CNCCO,inactive,–
CC(=O)OCc1ccc2c(c1)OCO2,inactive,–
c1cc(C(c2ccc(OCC3CO3)cc2)c2ccc(OCC3CO3)cc2)ccc1OCC1CO1 (stereo not given),inactive,–
Nc1ccc(S(N)(=O)=O)cc1,inactive,–
NCCCN1CCOCC1,inactive,–
COc1ccc(Cl)cc1C,inactive,–
CC(C)(C)c1n[nH]c(=S)n(N)c1=O,inactive,–
